A selection: hits, their analogues and other compounds. The true share with any hit is near 0.5%.
E coli growth-1 = E. coli V3065 growth inhibition, primary screen, counter-screen for AddAB inhibitor project, absorbance, OD600; 18 h; inhibition, % at 11.9 µM; hit rate 0.27% among 330,000; AID 449728, 2010;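 active means inhibition above the campaign's mean inhibition across all tested compounds plus 3 SD, cut at about 9.9% in these data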;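 further: uninfected addAB+ strain grown without phage in ampicillin broth; 0% = DMSO wells and 100% = ciprofloxacin 0.95 µg/ml wells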
E coli growth-2 = E. coli growth inhibition, primary screen, OD600; Escherichia coli growth, 23 h; stronger effect = lower value; OD600 absorbance (test concentration not listed); hit rate 0.21% among 330,000; AID 1053175, 2014;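 active means OD600 absorbance below the run mean of sample wells minus 3.6 SD, in any replicate, cut at about 0.56 in these data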
Tat export inh = E. coli Tat export inhibitors, primary screen, MC4100, TorA-mCherry reporter, fluorescence, single point; inhibition, % at 10 µM; hit rate 0.036% among 340,000; AID 488895, 2010;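 active means mean replicate inhibition at least 50% and at least half of replicates individually reaching 50%; inconclusive means only one of the two criteria met; inactive means neither criterion met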;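 further: exported cargo escapes ClpAP degradation while cytoplasmic cargo is degraded and loses fluorescence; 0% = median of neutral control wells and 100% = median of NaSCN control wells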
phage Ecoli inh = growth loss of phage-infected E. coli, primary screen, RecBCD inhibitor project, absorbance, with phage, HTS; inhibition, % at 11.9 µM; hit rate 0.26% among 360,000; AID 651602, 2012; in the data active means inhibition above about 11%
AddAB inh = growth inhibition of E. coli expressing H. pylori AddAB, primary screen, AddAB inhibitor project, absorbance; inhibition, % at 11.9 µM; hit rate 0.29% among 330,000; in the data active means inhibition above about 12%;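 further: 0% = vehicle wells of infected cells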
AddAB conf = growth loss of phage-infected E. coli expressing H. pylori AddAB, confirmation, AddAB inhibitor project, absorbance, E. coli V3065, T4 phage, triplicate; shares compounds with AddAB inh; AID 488942, 2010; hit rate 64% among 880; inhibition, % at 11.9 µM; OD; T4 phage with gene 2 nonsense mutations;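 active means mean inhibition above a set limit taken from the earlier primary screen, cut at about 13% in these data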;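 further: higher means less bacterial growth since AddAB block lets phage replicate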
RecBCD counter = growth loss of RecBCD+ E. coli with mutant T4 phage, counter-screen for AddAB inhibitor project, absorbance, V66 E. coli; shares compounds with AddAB inh; OD growth; inhibition, % at 11.9 µM; hit rate 73% among 880;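 active means mean inhibition above the mean of solvent-only control wells plus 3 SD, cut at about 4% in these data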;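 further: optical density read after an 18 h incubation at 37 °C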
Bact viability = bacterial viability inhibition counter-screen, confirmation, counter-screen for AddAB inhibitor project, absorbance; absorbance (AddAB counterscreen); shares compounds with AddAB inh; hit rate 35% among 880; inhibition, % at 11.9 µM; AID 488956, 2010; in the data active means inhibition above about 25%
Active calls of the source: *.

O=C(NC(=S)NNC(=O)c1ccccc1O)c1ccc(F)cc1 was read as E coli growth-1 15.7*, E coli growth-2 0.723, Tat export inh 4.5, phage Ecoli inh 10.2, AddAB inh 12.7*, AddAB conf 15.2*, RecBCD counter 18.4* and Bact viability 16.1.
For O=C(NNC(=O)C1CCN(S(=O)(=O)c2c(Cl)cccc2Cl)CC1)c1ccccc1O the results were E coli growth-1 9.6, E coli growth-2 0.691, Tat export inh 1.6, phage Ecoli inh 10.4, AddAB inh 12.9*, AddAB conf 8.8, RecBCD counter 6.2* and Bact viability 6.5.
For O=C(O)c1cn(-c2ccc(N3CCCC3)c(F)c2)c2c(F)c(F)c(F)cc2c1=O the results were E coli growth-1 17.0*, E coli growth-2 0.464*, Tat export inh -7.9, phage Ecoli inh 0.1, AddAB inh 22.0*, AddAB conf 21.4*, RecBCD counter -2.2 and Bact viability 4.5.
For CN(Cc1ccccc1C#N)S(=O)(=O)c1cccs1 the results were E coli growth-1 2.5, E coli growth-2 0.7, Tat export inh 7.2, phage Ecoli inh 4.7 and AddAB inh 3.5.
Screening O=C(N/N=C/C=C/c1ccccc1)NC1CCCCC1 returned E coli growth-1 17.7*, Tat export inh 5.9, phage Ecoli inh 3.5, AddAB inh 36.6*, AddAB conf 1.3, RecBCD counter 0.3 and Bact viability -2.0.
For Cc1ccc(-n2cccc2C=Nn2cnnc2)cc1Cl the results were E coli growth-2 0.697.
O=C(NNC(=O)c1cc(Br)ccc1O)c1csc(N2CCOCC2)n1 was read as E coli growth-1 32.6*, Tat export inh -3.5, AddAB inh 37.0*, AddAB conf 27.3*, RecBCD counter 26.5* and Bact viability 27.5*.
Screening CCc1ccc[n+](-c2[nH]c(=O)sc2C=N/N=C(\N)[O-])c1 returned E coli growth-2 0.659.
O=C(Nc1nc(-c2cccs2)c(C(=O)C(F)(F)F)s1)c1ccccc1 was read as E coli growth-1 3.3, E coli growth-2 0.693, Tat export inh 16.2, phage Ecoli inh 3.3 and AddAB inh 6.8.
For CCOC(=O)CC1C(C(=O)OCC)ON2OC(C(=O)OC)C(C(=O)OCC)C12 (stereo unspecified) the results were E coli growth-1 21.0*, E coli growth-2 0.665, Tat export inh -4.4, phage Ecoli inh 0.9, AddAB inh 46.4*, AddAB conf -3.0, RecBCD counter 0.6 and Bact viability -1.6.
`O=C(CSc1nc2ccccc2[nH]1)Nc1ccc2c(c1)CCC2` gave E coli growth-1 7.3, E coli growth-2 0.613, Tat export inh -16.8, phage Ecoli inh 5.0, AddAB inh 17.5*, AddAB conf 2.6, RecBCD counter 5.2* and Bact viability 3.4.
Screening O=S(=O)(Nc1cccc2ncccc12)c1cccs1 returned E coli growth-1 4.4, E coli growth-2 0.678, Tat export inh 2.2, AddAB inh 17.9*, AddAB conf 6.8, RecBCD counter 5.2* and Bact viability 0.4.
O=C(COc1ccc(Cl)cc1[N+](=O)[O-])NC1CCCCC1 was read as E coli growth-1 20.3*, E coli growth-2 0.723, Tat export inh 2.6, phage Ecoli inh 2.7, AddAB inh 35.5*, AddAB conf -3.4, RecBCD counter 1.8 and Bact viability -3.4.
Screening CC(=NNC(=O)CNc1cccc2ccccc12)c1ccccc1 returned E coli growth-2 0.74.
For CCOC(=O)c1c(-c2ccccc2)csc1NC(=O)CCN1C(=O)c2ccccc2C1=O the results were E coli growth-1 -0.9, E coli growth-2 0.716, Tat export inh 1.0, phage Ecoli inh 3.0 and AddAB inh 4.8.
Screening CCc1ccc(NC(=O)NNC(=O)c2cc3ccccc3cc2O)cc1 returned E coli growth-1 6.7, E coli growth-2 0.704, Tat export inh -16.0, phage Ecoli inh 7.1 and AddAB inh 5.1.
For c1ccc(-c2sc3ccccc3c2-c2ccc(OCCN3CCCCC3)cc2)cc1 the results were E coli growth-1 1.6, E coli growth-2 0.649, Tat export inh 10.2, phage Ecoli inh 1.6 and AddAB inh 1.2.
COc1ccccc1NC(=O)c1ccc([N+](=O)[O-])o1 was read as E coli growth-1 23.9*, E coli growth-2 0.494*, phage Ecoli inh 9.3, AddAB inh 30.3*, AddAB conf 98.0*, RecBCD counter 13.5* and Bact viability 43.2*.
Screening Cc1cc(/C=N/n2c(COc3ccccc3)nc3ccccc3c2=O)c(O)c([N+](=O)[O-])c1 returned E coli growth-1 13.1*, Tat export inh 2.0, phage Ecoli inh 10.1, AddAB inh 14.7*, AddAB conf 10.4, RecBCD counter 14.2* and Bact viability 8.5.
For Nc1c(Cl)ncnc1N/N=C/c1ccnc2ccccc12 the results were E coli growth-1 -1.5, Tat export inh -3.2, phage Ecoli inh 2.7 and AddAB inh 2.7.
Screening CC(C)[C@H](CN1CCC[C@H]1CN1C(N)=NC[C@@H]1Cc1ccccc1)N1C[C@@H](Cc2ccccc2)N(CCc2ccc(Cl)c(Cl)c2)C1=N returned E coli growth-1 5.6, Tat export inh 8.1 and AddAB inh 6.5.
O=C(CN1C(=O)COc2ccccc21)NNC(=O)Nc1ccccc1F was read as E coli growth-1 -1.4, E coli growth-2 0.693, Tat export inh -6.4, phage Ecoli inh 1.9 and AddAB inh 3.2.
Screening COc1c(O)c(O)c2oc(-c3ccccc3)cc(=O)c2c1OC returned E coli growth-1 6.5, E coli growth-2 0.692, Tat export inh -0.2, phage Ecoli inh 10.3, AddAB inh 16.1*, AddAB conf 14.3*, RecBCD counter 9.2* and Bact viability 15.4.
`CCOc1cc(C=NNC(=O)c2c(-c3ccccc3)noc2C)ccc1O` gave E coli growth-2 0.689.
COc1cc(C(=O)NN=Cc2ccc(OC(=O)c3cccc(C)c3)c(OC)c2)ccc1O was read as E coli growth-2 0.656.
O=C(NN=C1CCCc2ccccc21)C(O)c1ccccc1 (stereo unspecified) was read as E coli growth-2 0.7.
CC(=O)Nc1cccc(C(=O)NCCc2ccco2)c1 was read as E coli growth-1 11.6*, E coli growth-2 0.661, Tat export inh -22.3, phage Ecoli inh 7.7, AddAB inh 12.5*, AddAB conf 7.2, RecBCD counter 10.4* and Bact viability 8.5.
NC(=O)C1CC2(CC(c3cccc(NC(=O)COc4ccc(Cl)cc4)c3)=NO2)CN1C(=O)c1ccccc1C(=O)c1ccccc1 (stereo unspecified) was read as E coli growth-2 0.724.
Screening O=C(CN(Cc1ccccc1)S(=O)(=O)c1ccccc1)NN=Cc1ccccc1C(=O)O returned E coli growth-2 0.661.
For O=Cc1c(-c2ccc(F)cc2)nc2ccccn12 the results were E coli growth-1 97.0*, E coli growth-2 0.702, Tat export inh 0.9, phage Ecoli inh 0.6, AddAB inh 97.6*, AddAB conf 0.4, RecBCD counter 1.3 and Bact viability -2.2.
CC(=O)NN=Cc1cc([N+](=O)[O-])ccc1OCCOc1ccccc1 was read as E coli growth-2 0.685.

Screening results as filed in PubChem.
